High-throughput results as filed in PubChem BioAssay.
MITF primary: blocks human microphthalmia-associated transcription factor. inhibition, % at 2.6 µM. AID 1259374. actives 0.91% (n = 650,000). AlphaScreen MITF homodimerization, bead proximity signal; in the data active = inhibition above about 50%
Target sequence (O75030 whole entry, looked up): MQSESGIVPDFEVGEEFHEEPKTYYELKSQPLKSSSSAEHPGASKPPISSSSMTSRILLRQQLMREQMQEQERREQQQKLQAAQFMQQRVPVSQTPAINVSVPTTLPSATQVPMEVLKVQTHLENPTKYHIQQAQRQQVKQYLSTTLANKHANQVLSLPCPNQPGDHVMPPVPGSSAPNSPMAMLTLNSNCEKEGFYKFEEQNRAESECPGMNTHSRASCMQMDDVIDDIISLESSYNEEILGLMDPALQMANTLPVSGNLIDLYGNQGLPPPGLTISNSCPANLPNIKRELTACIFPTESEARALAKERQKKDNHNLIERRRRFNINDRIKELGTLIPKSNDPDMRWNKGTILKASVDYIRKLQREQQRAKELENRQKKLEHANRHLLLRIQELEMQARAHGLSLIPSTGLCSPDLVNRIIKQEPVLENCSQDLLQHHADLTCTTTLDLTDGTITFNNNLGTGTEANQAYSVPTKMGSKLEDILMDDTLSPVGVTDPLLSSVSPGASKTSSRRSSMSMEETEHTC
GPR151 ag: activates the human receptor GPR151; PathHunter beta-arrestin GPR151 cells, luminescence; actives 1% (n = 650,000); activation, % at 11.2 µM; in the data active = activation above about 4.9%
FBW7 act: activators of human E3 ligase FBW7; Q969H0; AlphaScreen FBW7–phospho-cyclin E peptide binding, activator screen; normalized activity (activation), % at 26.1 µM; actives 0.13% (n = 650,000); in the data active = normalized activity above about 1.9%;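 note: purified mutant Fbw7 with reduced substrate affinity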
TEAD-YAP inh: TEAD-YAP interaction inhibition | inhibition, % at 9.12 µM | actives 1.4% (n = 640,000) | AID 1259422 | HEK-TIYL cells, TEAD-Gal4/YAP UAS-luciferase luminescence; in the data active = inhibition above about 32%
GPR151 conf act: confirmation of human GPR151 activators. shares compounds with GPR151 ag. GPR151 PathHunter beta-arrestin cells, luminescence, 90 min; % of EA-reagent control over plate median. activation, % at 11.2 µM. 6,700 tested, under 10 active;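 active = mean percent activation across replicates above the confirmation screen cutoff of 4.91%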
GPR119 ag: counter-screen for GPR151 activators: effect on human GPR119; shares compounds with GPR151 ag; GPR119 PathHunter beta-arrestin cells, luminescence, 90 min; 0 = compound-well median, 100 = enzyme-acceptor control; activation, % at 11.2 µM; actives 0.3% (n = 6,700); AID 1508611;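 active = mean percent activation in the counterscreen above 29.09%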;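 note: counterscreen on off-target GPR119 to flag nonselective hits from the GPR151 activator screen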
A number is an active result; 0 = inactive; - = no result shown. Hits are enriched below; roughly 3.4% of the tested compounds scored in any of these assays.

SMILES	MITF primary	GPR151 ag	FBW7 act	TEAD-YAP inh	GPR151 conf act	GPR119 ag
CC1CCN(C(=O)C2=CC(c3cccs3)=NS(=O)(=O)N2C)CC1	0	5.4	0	0	0	0
COCc1ccc(CN2CCC3(CCC(CNC(=O)C(C)C)O3)CC2)o1 (centres undefined)	0	0	0	0	-	-
Cc1ccc(CNC(=O)CCn2c(=S)[nH]c3cc4c(cc3c2=O)OCO4)o1	0	0	0	0	-	-
CCCN1C(=O)C(O)(CC(=O)c2ccccc2O)c2ccccc21 (centres undefined)	0	10.8	0	0	0	0
CCOC(=O)C/C(C)=N/Nc1ccc(C(F)(F)F)cc1[N+](=O)[O-]	0	0	0	0	-	-
O=C(NCc1ccc(Cl)cc1)C1C2C=CC3(CN(Cc4ccccc4)C(=O)C13)O2 (centres undefined)	0	5.1	0	0	0	0
COc1ccc(-c2cc3nc(C)c(CCC(=O)N4CCCC4)c(C)n3n2)c(OC)c1	0	0	0	0	-	-
CCOc1ccc(NC(=O)Cn2c(-n3nc(C)cc3C)nc(C)cc2=O)cc1	0	9.1	0	0	0	0
CCn1c(N)c(C(=O)N2CCCCC2)sc1=S	0	5.4	0	0	0	0
COC(=O)C1=C(C)NC(SCC(=O)Nc2cccc(C)c2)=C(C#N)C1c1ccccc1F (centres undefined)	0	0	0	0	-	-
COc1ccc(NC(=O)N2CCCCCC2)cc1OC	0	5.5	0	0	0	0
CC(C)(C)c1csc(NC(=O)c2cc([N+](=O)[O-])ccc2Cl)n1	0	7.1	0	0	0	0
COc1c(C)cc(C(=O)C2CCCN(S(=O)(=O)c3c(C)nn(C)c3Cl)C2)cc1C (centres undefined)	0	8.7	0	0	0	0
CC(C)C(CO)Nc1nccn2c(-c3cccs3)cnc12 (centres undefined)	0	0	0	0	-	-
Cc1nc(NC(C)c2ccccc2)cc(-c2cncc(Br)c2)n1 (centres undefined)	0	0	0	0	-	-
COc1cc(C(=O)Nc2cc(C)c(O)cc2C)cc(OC)c1OC	0	6.1	0	0	0	0
COC(=O)C1CCN(C(=O)C(Cl)Cl)CC1	0	0	0	0	-	-
COc1ccc2[nH]cc(CCNC(=O)c3ccc(Br)cc3)c2c1	0	9.4	0	0	0	0
Cc1cc(C(=O)COC(=O)c2ccc(CO)cc2)c(C)n1-c1ccc(F)cc1	0	5.0	0	0	0	0
O=C(NC1CC1)c1cnc(Nc2ccc3ncccc3c2)s1	0	6.3	0	0	0	0
O=C(NCc1ccco1)C1CN(Cc2ccccc2)CCN1 (centres undefined)	0	0	0	0	-	-
CCN1CCN(C(=O)CN(C)S(=O)(=O)c2ccc(Cl)cc2)CC1	0	20	0	0	0	0
O=C(CN1CC(=O)N2CCCC2C1=O)NCCc1ccc(Cl)cc1 (centres undefined)	0	7.8	0	0	0	0
Cc1nc2ccc(N/C=C3\C(=O)C(C)(C)Oc4ccc5ccc(=O)oc5c43)cc2s1	0	5.8	0	0	0	0
CC1=C(C(=O)NC2CCCc3c2cnn3-c2ccc(F)cc2F)OCCO1 (centres undefined)	0	0	0	0	-	-
SMILES	MITF primary	GPR151 ag	FBW7 act	TEAD-YAP inh	GPR151 conf act	GPR119 ag
Cc1cnc(-c2ccc(N3CCN(C)CC3)cc2)nc1NCCN1CCOCC1	0	0	0	0	-	-
CC(Cc1ccccc1)N=C1SCC(=O)N1Cc1ccccc1 (centres undefined)	0	7.6	0	0	0	0
COc1ccc(OC)c(C(C)NC(=O)c2ccc(F)cc2)c1 (centres undefined)	0	5.4	0	0	0	0
CCCN1CCC2(CC1)NC(=O)N(CC(=O)NCCc1ccccc1)C2=O	0	0	0	0	-	-
O=C(CN1CCN(S(=O)(=O)c2ccc3c(c2)OCCO3)CC1)c1cccs1	0	9.7	0	0	0	0
COC(=O)CN1C(=O)S/C(=C/c2cc(Cl)cc(OC)c2O)C1=O	0	5.2	0	0	0	0
CC(=O)Nc1ccc(NS(=O)(=O)c2cc(C(F)(F)F)cc(C(F)(F)F)c2)cc1	0	0	0	0	-	-
CC1CCCN(c2nc3c(c(=O)[nH]2)CCN(CC2CCC=CO2)C3)C1 (centres undefined)	0	9.5	0	0	0	0
Cc1ccc2c(c1)N(CC(=O)Nc1ccc(Cl)cc1)C(=O)C(C)O2 (centres undefined)	0	22	0	0	0	0
CCC1CCCCN1CCN1C(=O)C2C(C(=O)Nc3cc(C)cc(C)c3)C3C=CC2(O3)C1C(=O)NC1CCCC(C)C1C (centres undefined)	0	0	0	0	-	-
CN(CC(=O)NC1CCCc2ccccc21)S(=O)(=O)c1ccc(Br)s1 (centres undefined)	0	11	0	0	0	0
